Experimental data taken from PubChem BioAssay.
Values joined by “and” are separate entries in the source; they are usually repeats but may differ in a detail not shown here. Identical values can stand only once. Active and inactive are the calls of the source. Unless noted, the rule behind the calls is not given here.

How the values were obtained:
[1] = tested on: Aerobactin synthetase IucA (Klebsiella pneumoniae); experiment: IucA aerobactin synthetase inhibitors, biochemical, Tocris library, absorbance (AID 1345561); conditions: purified IucA enzyme assay, absorbance (OD) read-out; stronger effect = lower value;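 tested at 8 µM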;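 note: 100% = enzyme without compound and 0% = no enzyme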
[2] = sensitizers of A549 cells to miR-34 induction, primary screen, imaging, A549 dox-inducible miR-34, nuclei and caspase counts (AID 1347080;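 active = compounds whose cell count with miR-34 switched on is under 0.7 times the count with it off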); conditions: A549 miR-34 inducible, Hoechst nuclei count, 48 h
[3] = viability rescue of complex I mutant cybrids, primary screen, cell-based, galactose medium, ATP luminescence (AID 1645843;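 active = z-score of at least 1.8 in each of two replicates, scored against plate mean and spread of sample wells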;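 note: positive z means more ATP and so rescue of galactose-driven cybrid death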); conditions: complex I mutant cybrid cells, 72 h, stronger effect = higher value
[4] = circadian clock period modulators, cell-based, LOPAC library, luminescence reporter (AID 2774); conditions: circadian reporter cells, at 7 µM, actives lie on both sides;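 note: values are relative to mean of DMSO wells on each plate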
[5] = tested on: Hepatitis C virus NS3 helicase; experiment: HCV NS3 helicase inhibitors, primary screen, biochemical, fluorescence polarization, LOPAC1280 library (AID 687035; in the data active = inhibition above about 37%); conditions: Purified HCV NS3 helicase, Cy5-dT15 ssDNA binding fluorescence polarization; stronger effect = higher value; concentration not given here
[6] = Cy5 fluorescence quenching or enhancement artefacts, artefact control for HCV NS3 helicase inhibitor project, biochemical, LOPAC1280 (AID 687037); conditions: Cy5-DNA-NS3h complex fluorescence interference counterscreen
[7] = phospholipid biosynthesis inhibitors in animal cells, primary screen, cell-based, LOPAC library, screen 4 (AID 1347384); conditions: phospholipid biosynthesis inhibition screen, at 10 µM
[8] = hESC survival regulators, cell-based (AID 493140); conditions: human embryonic stem cell survival screen; stronger effect = higher value;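 note: cells exposed to compounds for four days before counting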
[9] = liver-stage malaria parasite growth inhibition, primary screen, cell-based, HepG2, luciferase luminescence, HepG2 viability (AID 624349; in the data active = parasite load remaining mostly below about 12%, no sharp cut-off; inactive = mostly above about 10%;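 note: 100% = mean of DMSO negative control wells on the same plate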); conditions: P. berghei liver stage in HepG2, luciferase luminescence, concentration not given here; parasite load remaining: stronger effect = lower value; viability: measured here: HepG2 viability without parasites
[10] = survival rescue of mitochondrial mutant cells in low glucose, primary screen, MELAS cybrids, Rieske KO mouse fibroblasts, CellTiter-Glo (AID 1508586;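 active = mean z-score across replicates of 1.96 or higher in either the MELAS or the Rieske mutant cell line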;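 note: z relative to plate mean and SD of compound and empty wells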)
[11] = inhibitors of Cryptococcus chitosan production, flow cytometry, Cibacron Brilliant Red staining (AID 1347148); conditions: Cryptococcus neoformans chitosan, stronger effect = lower value; at 10 µM unless noted;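 note: compound exposure lasted three days at 37 degrees C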
[12] = stronger effect = lower value, cell number ratio, induced over uninduced
[13] = measured here: relative caspase fold change +Dox/-Dox
[14] = measured here: total cells with miR-34 induction, stronger effect = lower value
[15] = measured here: total cells without miR-34 induction

SMILES | remaining activity [1] | fold change [2, 12] | fold change [2, 13] | cell count [2, 14] | cell count [2, 15] | z-score [3] | period change [4] | inhibition [5] | fluorescence ratio (interference) [6] | outcome [7] | survival [8] | parasite load remaining [9] | viability [9] | z-score ([10]; MELAS cybrid survival, CellTiter-Glo 48 h, stronger effect = higher value) | z-score ([10]; Rieske KO mouse fibroblast survival, CellTiter-Glo 72 h) | fold fluorescence [11]
COc1ccc(CCCOC(Cn2ccnc2)c2ccc(OC)cc2)cc1 (stereo not given) | 113% (inactive) | 1.01 (inactive) and 1.05 (inactive) | 1.53 and 0.475 and 0.778 | 1590 and 4390 and 2690 | 1570 and 4170 and 2650 | -0.775 (inactive) | – | – | – | – | – | – | – | – | – | –
CC1CCN(CC[C@H]2CCCN2S(=O)(=O)c2cccc(O)c2)CC1 | 106% (inactive) | 0.975 (inactive) and 0.908 (inactive) | 1.72 and 0.97 | 9460 and 8490 | 9700 and 9350 | -0.155 (inactive) and -0.32 (inactive) | 0.055 h (inactive) | -3% (inactive) | 1 (inactive) | inactive | – | – | – | – | – | –
CN(C)CCCSC(=N)N | 105% (inactive) | 0.94 (inactive) and 0.947 (inactive) | 0.889 and 0.696 | 8690 and 7530 | 9240 and 7950 | -0.34 (inactive) | – | – | – | – | 12 (inactive) | 63.2% (inactive) | 78.8% | 0.388 (inactive) | -0.104 | –
O=C1NC(=O)c2cc(Nc3ccccc3)c(Nc3ccccc3)cc21 | 123% (inactive) | 1.14 (inactive) and 0.996 (inactive) | 1.65 and 1.45 | 3180 and 3240 | 2790 and 3260 | -1.08 (inactive) and -0.55 (inactive) | – | 0% (inactive) | 1 (inactive) | inactive | – | – | – | – | – | –
CC[N+](CC)(CC)CC(=O)Nc1c(C)cccc1C | 100% (inactive) and 106% (inactive) | – | – | – | – | 0.42 (inactive) and 1.23 (inactive) and 0.065 (inactive) | 0.065 h (inactive) | -2% (inactive) | 1 (inactive) | inactive | – | – | – | – | – | 6.95 [at 145.6 µM] (inactive)
O=C(O)CCC/C=C\C[C@@H]1[C@@H](/C=C/[C@@H](O)COc2cccc(Cl)c2)[C@H](O)C[C@@H]1O | 110% (inactive) | 0.943 (inactive) and 0.93 (inactive) and 0.921 (inactive) | 1.66 and 1.25 and 1.86 | 5470 and 5960 and 8580 | 5810 and 6400 and 9320 | -0.155 (inactive) | – | – | – | – | 113 (inactive) | – | – | – | – | –
Nc1ccc(-c2nc3ccc(-c4nc5ccc(N)cc5[nH]4)cc3[nH]2)cc1 | 107% (inactive) | 1.02 (inactive) and 0.968 (inactive) | 0.586 and 0.928 | 11200 and 10100 | 10900 and 10500 | 4.82 (active) and 5.54 (active) | – | -5% (inactive) | 0.6 (active) | inactive | – | – | – | – | – | –
O=[N+]([O-])c1cccc2c(Br)[nH]nc12 | 94.1% (inactive) | – | – | – | – | 1.04 (inactive) and -0.23 (inactive) | -0.085 h (inactive) | -1% (inactive) | 0.9 (inactive) | inactive | – | – | – | – | – | 16.8 [at 206.6 µM] (inactive)
COC(=O)[C@H](NC(=O)c1cc(-c2ccccc2)nc2ccccc12)c1ccccc1 | 100% (inactive) | 1 (inactive) and 0.927 (inactive) | 0.906 and 0.535 | 9010 and 8560 | 8980 and 9240 | 0.22 (inactive) and -0.03 (inactive) | -0.11 h (inactive) | -1% (inactive) | 1 (inactive) | inactive | – | – | – | – | – | –
CCCCCCCCCCC(C)(C)C(=O)Nc1c(OC)cc(OC)cc1OC | 89.7% (inactive) | 1.03 (inactive) and 0.876 (inactive) | 2.03 and 1.56 | 8990 and 6930 | 8710 and 7910 | -1.29 (inactive) and -0.7 (inactive) | – | -1% (inactive) | 1 (inactive) | inactive | – | – | – | – | – | –
